Our source for the outcome and AC50 values is PubChem BioAssay (EPA / NIEHS).

Active and inactive are the calls of the source. The calls were made as follows: active = hit-call score of the fitted dose curve at least 0.9, where 1 is the maximum; inactive = score below 0.9.

Assay [1] in a line: ATG_CRE_CIS: Attagene CIS-FACTORIAL HepG2 Assay for human cAMP Responsive Element (CRE) binding protein 3 (AID 2282926). The conditions noted are these: HepG2 CRE cis-reporter, Attagene multiplexed mRNA; actives raise or lower the signal. Summed up: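 Induced reporter mRNA from a CRE cis element, measured in HepG2 among many multiplexed units at 24 h. Detection used RT-PCR plus capillary electrophoresis of fluorescent fragments; DMSO served as negative control.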

Assay [2] deals with CCAAT/enhancer-binding protein beta (Homo sapiens) (UniProt P17676). Briefly: ATG_C_EBP_CIS: Attagene CIS-FACTORIAL HepG2 Assay for human CCAAT/Enhancer Binding Protein (C/EBP) beta (AID 2282927). To be noted: HepG2 Attagene cis-factorial transcription factor reporter; actives raise or lower the signal. The gist of the method:
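Changes in reporter mRNA, rather than exogenous chimeric receptor activity, reflect native C/EBP signalling in transfected HepG2 cells dosed for 24 h; transcripts are detected by RT-PCR and capillary electrophoresis.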

Assay [3] can be described thus: ATG_DR4_LXR_CIS: Attagene CIS-FACTORIAL HepG2 Assay for human Liver X Receptor (LXR), DR4 submotif (AID 2282929). The conditions noted are these: HepG2 Attagene DR4 cis-reporter, mRNA transcription; actives raise or lower the signal. The gist of the method:
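Cells were transfected with multiple reporter transcription units, exposed to chemicals for 24 hours, then lysed for RNA. Reporter mRNA induction was measured by RT-PCR with capillary electrophoresis detection and fitted in both directions relative to DMSO.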

The target in assay [4] is Aryl hydrocarbon receptor (Homo sapiens) (UniProt P35869). In words: ATG_Ahr_CIS: Attagene CIS-FACTORIAL HepG2 Assay for human Aryl Hydrocarbon Receptor (Ahr) (AID 2282930). To be noted: HepG2 AhR cis-factorial reporter transcription; actives raise or lower the signal. The gist of the method:
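HepG2, transient MRTU (cis) transfection, 24 h exposure. RNA → cDNA → PCR → 6-FAM primer extension → HpaI 2 h 37 C → CE. Fit: bidirectional, DMSO baseline.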

Assay [5] can be described thus: ATG_AP_1_CIS: Attagene CIS-FACTORIAL HepG2 Assay for human Activator Protein 1 (AP-1) (AID 2282931). The conditions noted are these: HepG2 Attagene cis-factorial AP-1 reporter mRNA; actives raise or lower the signal. Summed up:
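Endogenous transcription-factor activity in human HepG2 liver cells is read through a cis-promoter reporter transcript, sampled 24 h after dosing. Detection uses RT-PCR with capillary electrophoresis; values come from bidirectional fitting relative to DMSO.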

The nature of assay [6]: ATG_AP_2_CIS: Attagene CIS-FACTORIAL HepG2 Assay for human Activator Protein 2 (AP-2) (AID 2282932). The conditions noted are these: HepG2 AP-2 cis-reporter, Attagene transcription factor profiling; actives raise or lower the signal. Summed up:
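Transiently transfected HepG2 cells are exposed to chemical for 24 h. Reporter transcripts are then measured as fluorescence following RT-PCR and capillary separation, and gain- or loss-of-signal is fitted relative to DMSO.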

Assay [7] is described as follows: ATG_BRE_CIS: Attagene CIS-FACTORIAL HepG2 Assay for human Bone Morphogenetic Protein (BMP) Response Element (BRE) (AID 2282933). To be noted: HepG2 BMP response element reporter, Attagene transcription factor profiling; actives raise or lower the signal. The gist of the method:
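Transient MRTU transfection of human HepG2 liver cells; 24 h compound treatment; total RNA isolated, reverse-transcribed, PCR-amplified, 6-FAM labelled, HpaI-cut, capillary electrophoresis. DMSO = negative control/baseline, bidirectional fit.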

For assay [8], the target named is Retinoic acid receptor alpha (Homo sapiens) (UniProt P10276). Briefly: ATG_DR5_RAR_CIS: Attagene CIS-FACTORIAL HepG2 Assay for human Retinoic Acid Receptor Alpha (RARE), DR5 submotif (AID 2282934).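 As to AC50: reporter responds to endogenous RAR alpha beta and gamma in HepG2 not RARA alone.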 The conditions noted are these: HepG2 Attagene cis-factorial RARE DR5 reporter, mRNA; actives raise or lower the signal. Summed up:
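HepG2, transient cis-reporter transfection, 24 h exposure. mRNA readout: RT-PCR, FAM label, HpaI cut, capillary electrophoresis. DMSO baseline, gain/loss fitting.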

For assay [9], the target named is Transcription factor E2F1 (Homo sapiens) (UniProt Q01094). Briefly: ATG_E2F_CIS: Attagene CIS-FACTORIAL HepG2 Assay for human E2F Transcription Factor 1 (AID 2282935). The conditions noted are these: HepG2 Attagene cis-reporter, E2F reporter RNA transcripts; actives raise or lower the signal. The gist of the method:
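Fluorescent RT-PCR products, digested with HpaI for 2 h at 37 C, are separated by capillary electrophoresis. Source RNA comes from transfected HepG2 cultures treated for 24 h.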

Assay [10] in a line: ATG_E_Box_CIS: Attagene CIS-FACTORIAL HepG2 Assay for human Enhancer Box (E-box) (AID 2282936). The conditions noted are these: HepG2 E-box cis-reporter transcription, actives raise or lower the signal. The gist of the method:
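Fluorescent reporter fragments separated by capillary electrophoresis gave the signal; mRNA came from HepG2 cells transfected with cis-element reporters and treated 24 h. Curves fitted bidirectionally relative to DMSO controls.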

Assay [11] in a line: ATG_M_61_CIS: Attagene CIS-FACTORIAL HepG2 Assay for M61 Transcription Factor (Internal Marker) (AID 2282937). To be noted: HepG2 Attagene CIS-FACTORIAL M61 internal marker reporter; actives raise or lower the signal. Summed up: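 Cells were transfected with reporter units under cis-regulatory promoters, treated with chemicals for 24 h, then lysed for RNA. Reporter transcripts were quantified by RT-PCR and capillary electrophoresis, and activity was fitted bidirectionally against DMSO.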

Assay [12] can be described thus: ATG_M_19_CIS: Attagene CIS-FACTORIAL HepG2 Assay for M19 Transcription Factor (Internal Marker) (AID 2282939). To be noted: HepG2 Attagene CIS-FACTORIAL M19 internal marker reporter; actives raise or lower the signal. The gist of the method:
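Transfect HepG2 with MRTU reporter library → dose chemical, 24 h → isolate total RNA, reverse-transcribe with oligo(dT) → PCR, 6-FAM label, HpaI cut (2 h, 37 C) → capillary electrophoresis. Bidirectional fit vs DMSO.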

Assay [13] is described as follows: ATG_ERE_CIS: Attagene CIS-FACTORIAL HepG2 Assay for Estrogen Response Element (ERE) (AID 2282940). To be noted: HepG2 ERE cis-reporter, Attagene RNA transcript; actives raise or lower the signal. The gist of the method: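 Transient MRTU transfection of human HepG2; cis-element promoters; 24 h dosing; total RNA → RT (oligo dT) → PCR → 6-FAM primer extension → HpaI digest → CE fluorescence. Bidirectional fit, DMSO baseline.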

Assay [14] can be described thus: ATG_Ets_CIS: Attagene CIS-FACTORIAL HepG2 Assay for human Erythroblast Transformation Specific (ETS) (AID 2282941). To be noted: HepG2 ETS cis-reporter transcription, actives raise or lower the signal. Summed up:
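Bidirectional fit versus DMSO of reporter mRNA signal, detected by RT-PCR and capillary electrophoresis in HepG2 cells transiently transfected with cis-element reporters and dosed 24 h.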

The target of assay [15] is Hepatocyte nuclear factor 3-beta (Homo sapiens) (UniProt Q9Y261). In words: ATG_FoxA2_CIS: Attagene CIS-FACTORIAL HepG2 Assay for human Forkhead box A2 (FOXA2) (AID 2282942). To be noted: HepG2 cis-reporter transcription factor activity, 24 h; actives raise or lower the signal. Summed up:
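Endogenous transcription factor activity was read in HepG2 cells carrying transiently transfected cis-promoter reporter units. After 24 h dosing, reporter mRNA was quantified by RT-PCR and capillary electrophoresis, and values fitted bidirectionally versus DMSO.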

A short description of assay [16]: ATG_FoxO_CIS: Attagene CIS-FACTORIAL HepG2 Assay for human Forkhead box O (FoxO) (AID 2282943). The conditions noted are these: HepG2 Attagene cis-reporter, FoxO element, mRNA; actives raise or lower the signal. Summed up:
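Human hepatoma HepG2 cells carry transiently introduced reporter transcription units controlled by cis promoter elements. Chemical treatment lasted 24 h, and mRNA signal was compared with DMSO.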

Assay [17] in a line: ATG_GATA_CIS: Attagene CIS-FACTORIAL HepG2 Assay for human GATA Binding Protein (AID 2282944). To be noted: HepG2 GATA cis-element reporter, Attagene multiplex mRNA; actives raise or lower the signal. Summed up:
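Transient MRTU transfection, HepG2, 24 h compound exposure. Total RNA → oligo(dT) RT → PCR → 6-FAM primer extension → HpaI cut → CE. Bidirectional fit vs DMSO.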

A short description of assay [18]: ATG_GLI_CIS: Attagene CIS-FACTORIAL HepG2 Assay for human Zinc Finger Protein GLI1 (AID 2282945). The conditions noted are these: HepG2, Attagene cis-factorial reporter mRNA, GLI element; actives raise or lower the signal. The gist of the method: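 Bidirectional curve fits relative to DMSO, using reporter mRNA levels from RT-PCR plus capillary electrophoresis. Cells were HepG2 transiently carrying cis-regulated reporter constructs, harvested 24 h after dosing.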

The nature of assay [19]: ATG_EGR_CIS: Attagene CIS-FACTORIAL HepG2 Assay for human Early Growth Response 1 (EGR1) (AID 2282938). The conditions noted are these: HepG2 Attagene CIS-FACTORIAL EGR reporter mRNA; actives raise or lower the signal. The gist of the method:
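Endogenous TF activity in HepG2 liver cells was gauged through cis-promoter reporter constructs transiently transfected. After 24 h dosing, reporter mRNA was quantified by RT-PCR and capillary electrophoresis, and curves fitted in both directions versus DMSO.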

Assay [20] in a line: ATG_CMV_CIS: Attagene CIS-FACTORIAL HepG2 Assay for human CMV (Internal Marker) (AID 2282928).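 Also: endpoint acts as a background internal control marker rather than a target.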 To be noted: HepG2 CMV promoter reporter, transcription factor profiling; actives raise or lower the signal. Summed up: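 Reporter transcripts from transfected HepG2 cells are isolated after 24 h of chemical dosing, reverse-transcribed and amplified. Fragments labeled with 6-FAM are cut with HpaI and quantified by capillary electrophoresis; DMSO defines baseline.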

Sequence of Hepatocyte nuclear factor 3-beta (Homo sapiens) (Q9Y261 whole entry, looked up): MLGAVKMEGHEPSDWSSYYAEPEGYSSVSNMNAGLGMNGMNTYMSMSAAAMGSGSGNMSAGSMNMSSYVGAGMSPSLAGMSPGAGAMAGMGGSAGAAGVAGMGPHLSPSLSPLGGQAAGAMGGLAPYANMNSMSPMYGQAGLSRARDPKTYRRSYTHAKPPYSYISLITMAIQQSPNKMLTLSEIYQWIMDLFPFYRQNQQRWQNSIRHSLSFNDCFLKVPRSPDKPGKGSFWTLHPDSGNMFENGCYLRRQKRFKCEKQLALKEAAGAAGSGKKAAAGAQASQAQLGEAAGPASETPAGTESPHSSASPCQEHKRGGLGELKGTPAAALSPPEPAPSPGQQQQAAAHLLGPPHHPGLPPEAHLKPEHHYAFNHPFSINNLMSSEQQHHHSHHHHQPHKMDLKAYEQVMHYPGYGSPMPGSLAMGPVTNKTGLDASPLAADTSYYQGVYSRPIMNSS
Sequence of Retinoic acid receptor alpha (Homo sapiens) (P10276 whole entry, looked up): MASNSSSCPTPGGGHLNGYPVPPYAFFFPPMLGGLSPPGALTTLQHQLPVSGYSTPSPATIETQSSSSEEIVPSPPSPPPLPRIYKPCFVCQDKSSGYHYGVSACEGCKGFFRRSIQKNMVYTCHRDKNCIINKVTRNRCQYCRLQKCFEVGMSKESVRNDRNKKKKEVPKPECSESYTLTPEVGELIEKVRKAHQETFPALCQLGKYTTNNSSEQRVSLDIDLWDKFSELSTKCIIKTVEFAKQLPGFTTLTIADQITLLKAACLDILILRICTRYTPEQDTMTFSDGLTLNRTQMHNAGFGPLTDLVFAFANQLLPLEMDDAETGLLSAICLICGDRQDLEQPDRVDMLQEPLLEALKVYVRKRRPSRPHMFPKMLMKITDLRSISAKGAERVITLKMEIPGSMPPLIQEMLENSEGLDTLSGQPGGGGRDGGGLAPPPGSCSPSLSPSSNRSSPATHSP
Sequence of Aryl hydrocarbon receptor (Homo sapiens) (P35869 whole entry, looked up): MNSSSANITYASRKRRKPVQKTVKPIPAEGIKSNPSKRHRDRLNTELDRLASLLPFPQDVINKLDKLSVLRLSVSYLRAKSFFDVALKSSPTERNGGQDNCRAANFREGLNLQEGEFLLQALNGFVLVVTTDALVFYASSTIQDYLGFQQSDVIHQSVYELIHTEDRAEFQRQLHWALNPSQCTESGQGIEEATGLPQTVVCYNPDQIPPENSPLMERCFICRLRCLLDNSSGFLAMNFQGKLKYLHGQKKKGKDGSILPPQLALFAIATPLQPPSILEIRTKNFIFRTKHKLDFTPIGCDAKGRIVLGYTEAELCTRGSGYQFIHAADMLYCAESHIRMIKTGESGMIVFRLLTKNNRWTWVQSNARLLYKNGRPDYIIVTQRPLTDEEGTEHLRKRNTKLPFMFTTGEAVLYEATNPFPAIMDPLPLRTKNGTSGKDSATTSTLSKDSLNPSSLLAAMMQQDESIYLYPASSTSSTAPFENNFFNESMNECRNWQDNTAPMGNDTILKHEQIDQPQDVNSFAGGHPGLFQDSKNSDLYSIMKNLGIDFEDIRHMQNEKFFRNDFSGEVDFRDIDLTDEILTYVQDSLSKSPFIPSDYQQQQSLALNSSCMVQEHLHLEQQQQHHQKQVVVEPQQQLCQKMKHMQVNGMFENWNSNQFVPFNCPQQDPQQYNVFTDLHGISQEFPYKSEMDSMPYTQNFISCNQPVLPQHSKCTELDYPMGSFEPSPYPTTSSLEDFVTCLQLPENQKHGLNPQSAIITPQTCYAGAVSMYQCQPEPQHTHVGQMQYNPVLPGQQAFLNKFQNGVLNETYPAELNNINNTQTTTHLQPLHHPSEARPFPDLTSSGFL
Sequence of CCAAT/enhancer-binding protein beta (Homo sapiens) (P17676 whole entry, looked up): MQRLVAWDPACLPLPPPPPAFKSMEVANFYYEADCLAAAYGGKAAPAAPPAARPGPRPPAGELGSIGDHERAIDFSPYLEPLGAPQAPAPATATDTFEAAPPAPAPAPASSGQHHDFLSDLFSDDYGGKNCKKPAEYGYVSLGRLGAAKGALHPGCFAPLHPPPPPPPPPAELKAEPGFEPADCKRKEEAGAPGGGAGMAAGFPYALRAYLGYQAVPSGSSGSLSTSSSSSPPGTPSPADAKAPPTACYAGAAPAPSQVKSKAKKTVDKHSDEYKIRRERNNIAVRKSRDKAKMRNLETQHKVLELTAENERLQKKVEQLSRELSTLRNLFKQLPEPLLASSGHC
Sequence of Transcription factor E2F1 (Homo sapiens) (Q01094 whole entry, looked up): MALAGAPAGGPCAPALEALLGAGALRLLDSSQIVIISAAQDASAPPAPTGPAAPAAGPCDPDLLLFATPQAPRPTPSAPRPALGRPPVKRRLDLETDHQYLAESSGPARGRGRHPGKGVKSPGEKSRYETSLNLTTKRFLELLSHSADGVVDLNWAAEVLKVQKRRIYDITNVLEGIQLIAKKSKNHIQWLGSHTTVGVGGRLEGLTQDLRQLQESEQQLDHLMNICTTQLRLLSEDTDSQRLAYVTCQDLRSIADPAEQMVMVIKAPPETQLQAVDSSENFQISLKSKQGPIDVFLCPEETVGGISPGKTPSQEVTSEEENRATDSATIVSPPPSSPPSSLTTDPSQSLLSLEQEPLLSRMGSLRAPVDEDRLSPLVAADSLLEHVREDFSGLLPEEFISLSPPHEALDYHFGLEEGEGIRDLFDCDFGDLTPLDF

With `Nc1cccc(C(F)(F)F)c1`, the compound was classed as inactive in [1], in assay [2], in assay [3], in assay [4], in [5] and in [6]. Moreover, the compound was classed as inactive in [7], in [8], in assay [9], in assay [10], in assay [11] and in assay [12]. The compound was classed as inactive in assay [13], in assay [14], in assay [15], in assay [16], in assay [17] and in assay [18].
As a reminder, the AC50 is the concentration at which the activity in the assay is half-maximal. In the case of `Nc1nc2ccccc2[nH]1`, the compound was classed as inactive in [1], in assay [2], in assay [3], in assay [5], in assay [6] and in [7]. Besides, the call in assay [8], in assay [9], in [10], in assay [11], in [19] and in assay [12] was inactive. The result in assay [14], in [15], in [16], in assay [17] and in assay [18] was inactive. The half-maximal activity concentration (AC50) was 28.6 µM (active) in assay [4] and 77.9 µM (active) in [13].
As for `CCOc1nc(F)cc2nc(S(=O)(=O)Nc3c(Cl)cccc3C(=O)OC)nn12`, the call in [1], in assay [2], in assay [20], in [5], in assay [6] and in assay [7] was inactive. Moreover, the compound was classed as inactive in assay [8], in [9], in assay [10], in assay [11], in assay [19] and in assay [12]. The result in [13], in assay [14], in [15], in [16], in assay [17] and in assay [18] was inactive.
For `CCCCCCCCCCCSCC(=O)O`, the compound was called inactive in assay [1], in [2], in assay [20], in assay [5], in [6] and in assay [7]. Further, the call in assay [9], in assay [11], in assay [12], in assay [13], in assay [14] and in assay [15] was inactive. Moreover, the compound was called inactive in [16], in assay [17] and in assay [18]. Moreover, the AC50 in [8] was 2.13 µM (active); in [19], 82.6 µM (active).
Consider `CC(=O)OCC(=O)[C@@]12N=C(C)O[C@@H]1C[C@H]1[C@@H]3CCC4=CC(=O)C=C[C@]4(C)[C@H]3[C@@H](O)C[C@@]12C`, for which the outcome in [1], in [2], in assay [3], in assay [4], in assay [5] and in [6] was inactive. The compound was called inactive in [7], in assay [9], in [10], in assay [11], in assay [19] and in assay [12]. Further, the compound was called inactive in assay [14], in assay [15], in assay [17] and in assay [18]. Moreover, the half-maximal activity concentration (AC50) in [8] was 27.5 µM (active); in [13], 34.2 µM (active).
In the case of `CCCCC(CC)COC(=O)c1ccccc1` (configuration not stated), the outcome in assay [1], in assay [2], in assay [3], in [4], in assay [5] and in assay [6] was inactive. Moreover, the compound was classed as inactive in [7], in assay [8], in assay [9], in assay [10], in assay [11] and in assay [12]. The compound was classed as inactive in [14], in [15], in assay [16], in assay [17] and in assay [18]. Besides, the AC50 in assay [13] is 37.3 µM (active).
For `Cc1cccc(N(C)C(=S)Oc2ccc3ccccc3c2)c1`, the compound was classed as inactive in [1], in assay [2], in assay [3], in assay [4], in assay [5] and in [6]. The outcome in [7], in [8], in assay [9], in assay [10], in assay [11] and in assay [19] was inactive. Moreover, the outcome in assay [12], in [14], in assay [15], in [16], in assay [17] and in assay [18] was inactive. For the same compound, the concentration at half-maximal activity (AC50) in assay [13] is 25.3 µM (active).
